Calls of active or inactive are those of the source. The calls were made as follows: active = hit-call score of the fitted dose curve at least 0.9, where 1 is the maximum; inactive = score below 0.9.
Assay: ATG_AP_1_CIS: Attagene CIS-FACTORIAL HepG2 Assay for human Activator Protein 1 (AP-1) (AID 2282931)
Conditions: HepG2 Attagene cis-factorial AP-1 reporter mRNA; actives raise or lower the signal
Procedure: ATG_CIS is a cell-based, multiplexed-readout assay that uses HepG2, a human liver cell line, with measurements taken at 24 hours after chemical dosing in a 24-well plate.ATG_AP_1_CIS is one of 52 assay component(s) measured or calculated from the ATG_CIS assay. It is designed to make measurements of mRNA induction, a form of inducible reporter, as detected with fluorescence intensity signals by Reverse transcription polymerase chain reaction (RT-PCR) and Capillary electrophoresis technology.Data from the assay component ATG_AP_1_CIS was analyzed into 1 assay endpoint. This assay endpoint, ATG_AP_1_CIS, was analyzed with bidirectional fitting relative to DMSO as the negative control and baseline of activity. Using a type of inducible reporter, measures of mRNA for gain or loss-of-signal activity can be used to understand the reporter gene at the transcription factor-level as they relate to the gene FOS and JUN. Furthermore, this assay endpoint can be referred to as a primary readout, because this assay has produced multiple assay endpoints where this one serves a reporter gene function. To generalize the intended target to other relatable targets, this assay endpoint is annotated to the dna binding intended target family, where the subfamily is basic leucine zipper.
Human liver HepG2 cells are transiently transfected with multiple reporter transcription units (MRTUs) in 6-well plates using FuGene 6 reagent (Roche; 3 ml FuGene/1 mg DNA). The MRTU constructs are regulated by a cis-regulating element (promoter). […] A major difference between the CIS and TRANS system is that in CIS activities of endogenous TFs are measured, whereas the TRANS assay evaluates changes in activities of exogenous, chimeric NR-Gal4 proteins. […] At the end of 24 hour incubation, total RNA was isolated using TriZol reagent (Invitrogen). The isolated RNA is then reverse-transcribed using oligo(dT) primer and Mo-MLV reverse transcriptase (Invitrogen) with DNAse I (Ambion) treatment for 30 min. The one-tenth of the produced cDNA was amplified by PCR using Taq DNA polymerase (Invitrogen) and two reporter sequence-specific primers. The PCR products were fluorescently labeled by primer extension with 6-arboxyfluorescein (6-FAM) 5'-labeled reporter sequence-specific primer (2 min at 95 C, 20 s at 68 C and 10 min at 72 C) and these products were digested with 5U of HpaI (New England Biolabs) for 2h at 37 C. The fragments were purified using Qiaquick PCR columns (Qiagen), analyzed on an ABI 3130xL genetic analyzer (Applied Biosystems) with peak positions identified by using a set of X-rhodamine (ROX)-labeled MapMarker1000 molecular weight standards (BioVentures). The raw capillary electrophoresis data was processed using Attagraph software (Attagene).

outcome, inactive:
CCCCCCCCC=O, CCCCCCCCCCN, CC1CCC2CC1C2(C)C (stereo not given), OCCOc1cccc(OCCO)c1, Nc1cc(N)cc(C(=O)O)c1, O=C(O)CCCCCCCCCCC(=O)O, CCCCCCOC(=O)CC, Nc1ccc(F)c([N+](=O)[O-])c1, CCC(O)CO (stereo not given), CCc1c(C)cc(N)c(CC)c1N, Nc1cc([N+](=O)[O-])ccc1Cl, COC(=O)OC, CCCCC/C=C/C=C/C=O, O=C(O)CCSCCC(=O)O, O=C(Oc1ccccc1)c1ccc(O)cc1, CC[C@]12CCCN3CCc4c(n(c5ccccc45)[C@@](O)(C(=O)OC)C1)[C@@H]32, O=C=NC1CCC(CC2CCC(N=C=O)CC2)CC1 (stereo not given), CN1Cc2c(N)cccc2C(c2ccccc2)C1 (stereo not given), CCN(CC)c1ccc2c(-c3ccccc3C(=O)O)c3ccc(=[N+](CC)CC)cc-3oc2c1, Cc1ccc(Nc2ccc(O)c3c2C(=O)c2ccccc2C3=O)cc1, CC(C)(C#N)c1cc(Cn2cncn2)cc(C(C)(C)C#N)c1, CC(=O)C(C)=O, Nc1cccc(S(=O)(=O)c2cccc(N)c2)c1, CCC(C)(O)CCC=C(C)C (stereo not given), C=C[Si](OCC)(OCC)OCC, CCCCNC(=O)NS(=O)(=O)c1ccc(C)cc1, CC(C)=CCC[C@H](C)CC=O, S=C(S)NCCNC(=S)S, O=C1NC(=O)c2ccccc21, NC(N)=NC(=O)c1nc(Cl)c(N)nc1N, NCCCCCCN, CC(C)(C)c1n[nH]c(=S)n(N)c1=O, CN(C)C(=N)N=C(N)N, CC(CCO)CCc1ccccc1 (stereo not given), COc1c(Cl)c(Cl)c(Cl)c(Cl)c1Cl, COc1cc(C=O)ccc1OC(=O)C(C)C, CCCc1ccccc1O

AC50, active:
C=C(C)C(=O)O[C@H]1C[C@@H]2CC[C@@]1(C)C2(C)C 100 µM, c1ccc2sc(SN(C3CCCCC3)C3CCCCC3)nc2c1 11.9 µM, CSc1nc(NC2CC2)nc(NC(C)(C)C)n1 47.5 µM

Source: PubChem BioAssay (EPA / NIEHS)
